# GoLoco inh red – RGS12 GoLoco-Gai1 interaction inhibition; P63096; Gai1:RGS12 GoLoco peptide FP, rhodamine, 10 min; Potency, µM (doses to about 61.6 µM), without a hit: at the top dose activity, negative = inhibition, usual class: inhibitors; 230,000 compounds, 0.44% hits; active = well fitted inhibition curve with a large enough effect, not every such curve was filed as active; inactive = no such curve, though single readings can be large or run the other way; note: potency is the fitted concentration of half-maximal effect; nearly all actives have a fitted effect of over 30% in size
# ALDH1A1 block – blocks purified human ALDH1A1 activity; P00352; Purified ALDH1A1, NADH fluorescence, propionaldehyde substrate; Potency, µM (top dose mostly 75.3 µM), without a hit: at the top dose activity, negative = inhibition, usual class: inhibitors; 220,000 compounds, 7.3% hits;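 note: potency is the fitted concentration of half-maximal effect; plate controls were no enzyme wells and a reference inhibitor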
# Target sequence (P00352 whole entry, looked up): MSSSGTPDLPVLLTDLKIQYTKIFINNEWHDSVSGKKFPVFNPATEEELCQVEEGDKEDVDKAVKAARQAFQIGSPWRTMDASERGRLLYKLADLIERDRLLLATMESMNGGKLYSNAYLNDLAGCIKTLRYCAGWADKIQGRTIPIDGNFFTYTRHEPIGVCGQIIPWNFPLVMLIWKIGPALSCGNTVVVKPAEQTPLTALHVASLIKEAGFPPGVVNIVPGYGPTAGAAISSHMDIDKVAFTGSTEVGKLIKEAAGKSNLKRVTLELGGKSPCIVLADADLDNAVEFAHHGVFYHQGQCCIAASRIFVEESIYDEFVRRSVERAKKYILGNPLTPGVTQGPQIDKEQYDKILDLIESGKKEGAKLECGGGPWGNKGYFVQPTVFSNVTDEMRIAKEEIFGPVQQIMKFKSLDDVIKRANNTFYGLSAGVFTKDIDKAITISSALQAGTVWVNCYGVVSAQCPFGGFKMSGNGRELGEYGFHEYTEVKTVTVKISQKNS
# NPSR antagonist – neuropeptide S receptor (human) antagonism, cAMP | Q6W5P4 | CHO-NPSR cells, cAMP TR-FRET, antagonist mode | Potency, µM (top dose mostly 38.3 µM), for inactives: at the top dose activity change, negative = inhibition, hits mostly inhibitors | 220,000 compounds, 1% hits; active = well fitted curve in the direction sought with a large enough effect; inconclusive = small, poorly fitted or top-dose-only effect, or another doubt; inactive = no such curve, though single readings can be large; an effect the other way counts as inactive or inconclusive; note: potency is the fitted concentration of half-maximal effect; nearly all actives have a fitted effect of over 50% in size
# Sfp inh – inhibitors of Bacillus subtilis Sfp phosphopantetheinyl transferase; Q9F4F7; Biochemical Sfp PPTase activity, qHTS; Potency, µM, for the others: largest response in the series, negative = inhibition, most hits filed as inhibitors; 310,000 compounds, 3.5% hits; active = well fitted curve in the direction sought with a large enough effect; inconclusive = small, poorly fitted or top-dose-only effect, or another doubt; inactive = no such curve, though single readings can be large; an effect the other way counts as inactive or inconclusive;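 note: the enzyme is Sfp with the accession as filed and its product quenches rhodamine fluorescence; potency is the fitted concentration of half-maximal effect; 0% = enzyme reaction without inhibitor and -100% = no enzyme wells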
#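 After 15 min at room temperature with compound, 15 nM Sfp received 5 uM rhodamine-CoA plus 12.5 uM BHQ-2-ybbR (50 mM Hepes pH 7.6, 10 mM MgCl2). Rate came from the fluorescence difference over 30 min, ex 525/em 598 nm.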
# KDM4E inh – blocks human JMJD2E demethylase activity; Potency, µM (doses to about 57.1 µM), for the others: at the highest dose activity change, negative = inhibition, usual class: inhibitors; 230,000 compounds, 1.6% hits; AID 2147; JMJD2E catalytic domain, FDH-coupled NADH fluorescence (FDH is formaldehyde dehydrogenase); B2RXH2;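 note: potency is the fitted concentration of half-maximal effect; 0% = wells with enzyme and -100% = buffer wells without enzyme; nearly all actives have a fitted effect of over 50% in size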
# Coupling enz – coupling enzyme interference in Giardia aldolase counter-screen; activity change, negative = inhibition, % at 58.2 µM, hits read low; 290,000 compounds, 0.67% hits; coupling enzyme system counterscreen, AmpLite Red fluorescence; AID 2472; in the data active = activity change below about -30%
#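 Counterscreen of the coupled detection system alone, without aldolase: glyceraldehyde-3-phosphate coupling enzymes plus AmpLite Red readout. Compounds at 57.5 uM final, 10 min RT preincubation, 20 min RT reaction, fluorescence 525/598 nm.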
# * marks the source's active call; other numbers are inactive results; ? = inconclusive; / = no result shown; ! = a repeat was not active; [ ] = another dose, or the depositor's remark. Shown are actives, neighbours in structure and some others; about 8.5% of the full set was active somewhere. Unless noted, calls come from the whole dose curve; as a rule, active = well fitted inhibition curve with a large enough effect (not every such curve was filed as active); inconclusive = small, poorly fitted or top-dose-only effect, or another doubt; inactive = no such curve, though single readings can be large or run the other way. Unless noted, % is set by controls: 0 for no effect and ±100 for the full control effect.
SMILES,GoLoco inh red,ALDH1A1 block,NPSR antagonist,Sfp inh,KDM4E inh,Coupling enz
COc1ccc(C(=O)N2CCN(c3ncccn3)CC2)cc1[N+](=O)[O-],/,/,/,5.8%,/,7.1
CC1CCCC/C1=N\NC(=S)Nc1cccnc1 (stereo not given),8.7%,?,-1.4%,20µM*,?,-5.2
N#CCCn1c(=O)c(-c2ccccc2)nc2cnc(Oc3ccccc3)nc21,3.6%,?,/,2.2%,/,2.4
Cc1cccnc1NC(=O)CCc1nnc2ccc(N3CCC4(CC3)OCCO4)nn12,/,/,/,14.6%,/,-0.2
CC(=O)C1=C(O)C(=O)N(Cc2ccco2)C1c1ccccc1F (stereo not given),2.8%,10µM*,7.9%,-16.5%,-26.2%,-8.0
c1ccc2c(c1)OCC(c1nn3c(Cn4nnc5ccccc54)nnc3s1)O2 (stereo not given),3.0%,11.2µM*,?,2.51µM*,-4.1%,2.6
CCOC(=O)/C(C#N)=C\C1=C(N2CCCC2)CC(C)(CC)OC1 (stereo not given),1.3%,?,-6.8%[46.1 µM],7.7%,-18.6%,0.3
COc1ccc(C2CC(c3ccccc3)Oc3cc4c(cc32)OCO4)cc1 (stereo not given),/,/,/,44.7µM*!,/,-22.9
COc1cc2[nH]c(=S)n(Cc3cccs3)c(=O)c2cc1OC,6.9%,1.12µM*,-24.1%,8.5%,-5.1%,1.3
CC1Oc2ccccc2C=C1/C=N/Nc1ccc(C(=O)O)cc1 (stereo not given),-0.3%,/,?,2.7%,?,-1.7
CC1CCCN(C(=O)CSc2nnc3n(C4CCCC4)c(=O)c4ccccc4n23)C1 (stereo not given),-4.7%,7.94µM*,?,12.2%,?,2.1
COc1ccc(NC(=O)CSc2ccc3c4c(cccc24)C(=O)c2ccccc2-3)cc1,19.3%,0.0%,-1.1%[46.1 µM],39.8µM*,-0.4%,1.8
COC(=O)C1=C(C)N(CCc2ccccc2)C(=O)/C1=C\c1ccco1,10.2%,?,-52.5%,50.1µM*,4.6%,-0.3
O=C(COc1ccc(F)cc1F)N1CCCCCCC1,/,/,/,-1.8%,/,-1.5
O=S(=O)(Nc1nc2ccccc2s1)c1cnc(Cl)c(Br)c1,2.6%,20µM*,21.7%,5.9%,4.4%,8.1
COc1ccc2c(c1)C(=O)/C(=C/C=C/c1ccccc1)CC2,-0.8%,?,?,-13.3%,6.4%,-3.0
O=C(c1ccc(-n2cccn2)cc1)N1CCc2c([nH]c3ccccc23)C1c1ccccn1 (stereo not given),11.0%,-10.9%,30.2%,-9.1%,-15.7%,-5.2
Cn1c(SCC(=O)c2ccc(F)cc2)nnc1-c1ccccc1N,-11.2%,-8.8%,-11.2%[46.1 µM],-6.1%,-2.6%,-2.6
CNc1nc(-c2ccccc2)[n+](-c2ccc(C)cc2)s1,/,2.51µM*,?,3.16µM*,-2.6%,-0.4
Cc1ccccc1-n1c(=O)cc(NCc2ccc3c(c2)OCO3)[nH]c1=O,245.1%,14.1µM*,-13.3%[46.1 µM],14.0%,1.5%,4.3
COc1ccc(S(=O)(=O)Nc2cc(Cl)ccc2OC)cc1,0.6%,4.3%,11.2%[46.1 µM],3.9%,5.8%,2.1
O=C(Nc1cc(Cl)ccc1-n1cncn1)c1cc(S(=O)(=O)N2CCOCC2)ccc1F,/,/,/,12.1%,/,/
O=C(CCCCl)NC(=S)Nc1ccc(CN2CCOCC2)cc1,4.2%,20µM*,1.9%,-7.4%,-2.0%,1.2
Cc1ccc(CNC(=O)C2CCC(=O)N(Cc3ccc(Cl)cc3)C2)cc1F (stereo not given),/,/,/,2.4%,/,/
CC1=CC(=NOC(=O)/C=C/c2ccccc2)C=C(C)C1=O,-2.2%,?,-9.4%[46.1 µM],-18.9%,0.4%,-45.4*
SMILES,GoLoco inh red,ALDH1A1 block,NPSR antagonist,Sfp inh,KDM4E inh,Coupling enz
COc1ccc([N+](=O)[O-])cc1NC(=S)NC(NC(=O)C(c1ccccc1)c1ccccc1)C(Cl)(Cl)Cl (stereo not given),39.9%,20µM*,-17.8%[46.1 µM],8.8%,1.6%,8.8
CCC1S/C(=N\S(=O)(=O)c2cccs2)N(C2CCCCC2)C1=O (stereo not given),-23.8%,7.94µM*,-22.7%[46.1 µM],-5.0%,-1.4%,2.3
O=C(CCc1c[nH]c2ccccc12)NC(Cc1ccccc1)C(=O)O (stereo not given),/,/,/,13.5%,/,4.8
COc1cccc(OCCCCCCN2CCOCC2)c1,0.2%,3.98µM*,-8.4%[46.1 µM],16.6%,3.7%,2.9
CCn1c(CNC(=O)c2ccccc2OC)nnc1SCC(=O)c1ccc(F)cc1,/,/,/,-2.8%,/,-0.2
Cc1ccc(C(c2nnnn2Cc2cccs2)N2CCN(C(=O)c3ccco3)CC2)cc1 (stereo not given),3.6%,4.47µM*,-23.0%[46.1 µM],-23.3%,-1.2%,-0.2
Cc1cc(=O)oc2cc(NC(=O)CC(N)C(=O)O)ccc12 (stereo not given),/,/,/,?,/,0.0
COc1ccc(CNC(=O)C(=O)NCC2OCCCN2S(=O)(=O)c2cccs2)cc1 (stereo not given),/,/,/,11.0%,/,-3.4
COc1ccccc1-c1ccc2nnc(SC)n2n1,/,/,/,8.7%,/,-2.9
COc1ccccc1N1CCN(Cc2c[nH]c3ccccc23)CC1,-42.7%,/,7.7%[7.67 µM],16.2%,-3.7%,-1.4
Cc1cc(S(=O)(=O)Nc2nc(CN3CCOCC3)nc3sc4c(c23)CCCC4)ccc1F,21.1%,14.1µM*,-17.1%[46.1 µM],-0.5%,?,-0.6
Cc1ccc(-n2c(=S)[nH]c3[nH]ncc3c2=O)cc1,4.0%,1.2%,18.3%,-24.6%,-1.9%,-0.8
CC(C)(C)OC(=O)N/N=C/c1ccc(N2CCOCC2)s1,-1.9%,-16.2%,-7.5%,-8.4%,?,3.5
Cc1ncoc1C(=O)N1CCCC(C(=O)c2ccc(C(F)(F)F)cc2)C1 (stereo not given),6.5%,15.8µM*,22.5%,19.1%,3.8%,6.0
Cc1cccc(CN2C(=O)c3ccccc3Sc3ccc(C(=O)NCCCN4CCOCC4)cc32)c1,/,/,/,1.9%,/,/
O=C1C(=O)c2ccccc2C(O)=C1CCCCl,0.2%,?,?,-26.5%,-15.9%,-50.4*
Cc1[nH]n(C(N)=S)c(=O)c1N=Nc1ccc2ccccc2c1,19.4%,7.94µM*,-18.3%,11.1%,4.4%,1.3
